# SUMO HTRF inh – inhibitors of in vitro SUMOylation cascade, primary screen, biochemical, HTRF, uHTS | 0.36% of 290,000 active | SUMO-conjugating enzyme UBC9 (Homo sapiens), P63279 | HTRF SUMOylation assay, SAE1/SAE2 + UBC9 | inhibition, % at 35 µM | AID 2006, 2009; in the data active means inhibition above about 50%, passing the limit was not always enough
# Target sequence (P63279 whole entry, looked up): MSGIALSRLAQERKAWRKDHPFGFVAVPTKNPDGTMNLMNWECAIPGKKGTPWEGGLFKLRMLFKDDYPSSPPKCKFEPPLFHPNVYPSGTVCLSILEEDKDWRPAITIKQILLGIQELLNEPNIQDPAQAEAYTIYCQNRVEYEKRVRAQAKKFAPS
# eIF4E-4G inh – eIF4E–eIF4G protein interaction inhibitors, primary screen, biochemical, uHTS, TR-FRET, eIF4GI fragment; Eukaryotic translation initiation factor 4E (Mus musculus) + Eukaryotic translation …; 0.37% of 220,000 active; inhibition, % at 21.7 µM; TR-FRET eIF4E-eIF4GI(517-606) binding, 2 h
# 14-3-3 Bad inh – inhibitors of 14-3-3 zeta/Bad binding, primary screen, biochemical, TR-FRET, bovine 14-3-3 zeta. 14-3-3 protein zeta/delta (Bos taurus), P63103. TR-FRET 14-3-3zeta/Dy647-pBad peptide displacement, 1 h. inhibition, % at 21.7 µM. 0.71% of 220,000 active;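 active means inhibition above about 70%, limit read from the data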
# NCF1 inh – p47phox/p22phox peptide binding inhibitors, primary screen, biochemical, uHTS, NADPH oxidase regulatory subunit; Neutrophil cytosol factor 1 (Homo sapiens), P14598; fluorescence polarization, 2 h; inhibition, % at 24.7 µM; 0.53% of 220,000 active; AID 1274, 2008
# Target sequence (P14598 whole entry, looked up): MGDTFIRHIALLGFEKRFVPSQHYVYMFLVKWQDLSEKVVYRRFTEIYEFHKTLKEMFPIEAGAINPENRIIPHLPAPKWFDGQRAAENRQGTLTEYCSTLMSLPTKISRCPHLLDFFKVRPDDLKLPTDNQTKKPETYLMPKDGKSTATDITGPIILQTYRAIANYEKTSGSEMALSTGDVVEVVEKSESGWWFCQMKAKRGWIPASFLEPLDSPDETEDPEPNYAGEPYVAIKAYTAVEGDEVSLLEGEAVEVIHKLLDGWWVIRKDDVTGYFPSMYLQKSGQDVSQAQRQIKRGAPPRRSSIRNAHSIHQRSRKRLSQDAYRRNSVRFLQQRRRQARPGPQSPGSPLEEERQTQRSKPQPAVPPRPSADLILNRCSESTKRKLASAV
# A number is an active result; . = inactive; ? = inconclusive; / = no result shown; [ ] = dose if it differs, or a comment. Compounds with a hit are over-represented: about 1.3% of the library has one in this group of screens.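 How the source made its calls, unless noted: active means inhibition above about 30% (limit read from the data); inactive means the rest.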
SMILES,SUMO HTRF inh,eIF4E-4G inh,14-3-3 Bad inh,NCF1 inh
COc1ccc(C(C)=O)cc1COC(=O)Cc1cc(OC)c(OC)c(OC)c1,.,/,/,/
O=C(N/N=C/c1ccc([N+](=O)[O-])o1)c1cc2c(ccc3ccccc32)o1,/,38,93,30
COc1ccc(Cc2nc3ccccc3n2CC(=O)N/N=C/c2ccc(C)cc2O)cc1OC,.,.,83.1,.
COc1ccc2[nH]c3c(=O)n(CCCC(=O)NC4CCCCC4C)c(=S)[nH]c3c2c1 (configuration not stated),58.4,/,/,/
CC(CN1CCN(C)CC1)OC(=O)c1cccc(Cl)c1 (configuration not stated),.,.,.,.
O=C1/C(=C\c2ccc(O)cc2)SC(=S)N1Cc1ccccc1,.,/,/,/
Fc1ccc(/C=N/N2CCN(Cc3ccccc3)CC2)cc1,.,/,/,/
CN1CCCN(Cc2ccccc2C(F)(F)F)CC1,.,94,81,.
O=C1CCCC/C1=C/NCc1ccc(F)cc1,.,.,.,.
O=C(NCCN1CCOCC1)c1ccncc1,.,.,.,.
Cc1oc(-c2ccc(Cl)cc2)nc1CN1CCC(C(=O)NCc2ccco2)CC1,.,64,.,.
CCN(Cc1ccncc1)C(=O)C1CCC(=O)N(Cc2ccc(Cl)cc2)C1 (configuration not stated),.,/,/,/
CC(C)(C)C1CCC(OCC(O)CN2CCN(c3ccccc3)CC2)CC1 (configuration not stated),.,.,74.8,.
CC1CCN(C(=S)c2ccc(O)cc2)CC1,.,.,.,.
COc1ccc(SN=C2C(C)=CC(=O)C=C2C)cc1,.,.,.,38
C/C(=N/NC(=O)c1ccccc1)c1ccc(NC(=O)C(F)(F)F)cc1,.,.,.,.
COC(=O)c1sc(N2C(=O)C(O)=C(C(=O)c3ccc(C)o3)C2c2cccs2)nc1C (configuration not stated),.,/,/,/
O=C(O)c1ccccc1C(=O)Nc1nccs1,.,72,.,.
CCN(CC)c1ccc(NC2=C(Cl)C(=O)c3ccccc3C2=O)cc1,.,.,.,35
CC(CN1CCN(C)CC1)OC(=O)c1ccc(F)cc1 (configuration not stated),.,.,90.8,.
COc1ccc(/C=C2\C(=O)NC(=S)N2C(=O)c2ccc(F)cc2)cc1,.,.,89[fluorescence artefact?],.
Cc1cccc(NC2=CC(=O)OC(C)C2)c1 (configuration not stated),.,.,80.8,.
CCN(CC)Cc1c(C(=O)N/N=C/c2ccc(OCc3ccccc3C)cc2)nnn1-c1nonc1N,.,/,/,/
CCn1c(SCC(=O)Nc2ccc(-c3nc4ccc(C)cc4s3)cc2)nnc1-c1ccccc1,.,.,91[fluorescence artefact?],.
CCN(CC)CCCN1C(=O)C(=O)/C(=C(/O)c2cc(C)ccc2C)C1c1cccnc1 (configuration not stated),.,.,.,.
SMILES,SUMO HTRF inh,eIF4E-4G inh,14-3-3 Bad inh,NCF1 inh
COc1ccc(C(=O)Nc2oc(-c3ccccc3)c(-c3ccccc3)c2C#N)cc1,.,.,.,.
COc1ccccc1CN1CCN(C(=O)c2ccncc2)CC1,.,63,83,.
Cc1ccc(Cl)cc1NC1=C/C(=N\S(=O)(=O)c2cccs2)c2ccccc2C1=O,.,.,.,84.1
O=C(Cn1c2[n+](c3ccc(C(F)(F)F)cc31)CCCCC2)Nc1ccccc1,.,34.0[fluorescence artefact?],.,.
COc1cccc(C2c3[nH]c4ccccc4c3CCN2C(=O)Cn2cncn2)c1OC (configuration not stated),.,.,.,.
Cc1ccc(-c2csc3nnc(SCC(=O)Nc4nsc(-c5ccccc5)n4)n23)cc1,.,.,.,.
O=C1CN(CC(=O)Nc2cccc(Cl)c2Cl)c2ccccc2N1,.,.,.,37
O=C(O)CCC(=O)N1CCOc2ccc(Cl)cc21,.,.,.,37
CC(=O)NC1C(=O)N(CCN2CCOCC2)c2ccc(C)cc21 (configuration not stated),81,/,/,/
O=C(COc1cc(O)c2c(=O)cc(-c3ccccc3)oc2c1)c1ccc(F)cc1,.,.,.,32
CCOC(=O)c1c(CN2CCCCC2)oc2ccc(OC)cc12,.,.,.,.
CN1CCN(CC(O)COc2ccc(C34CC5CC(CC(C5)C3)C4)cc2)CC1 (configuration not stated),.,.,.,73
O=C(O)c1ccc(Oc2cccc([N+](=O)[O-])c2)cc1C(=O)O,.,.,74,.
CCN1CCCC1CNCc1cccc(OC)c1OCc1ccc(F)cc1 (configuration not stated),.,.,77.2,.
O=[N+]([O-])c1cc(Br)c(O)c(/C=N/Nc2nnnn2-c2cccc3ccccc23)c1,.,44.2[fluorescence artefact?],.,.
Nc1c(C(=O)Nc2ccc(Br)cc2)sc2nc(-c3ccco3)ccc12,72.3,.,.,.
C=CCNC(=O)c1onc(CSc2cccc(OC)c2)c1C(=O)O,.,.,.,31.9
COc1ccc(-n2cc(C(=O)Nc3cc([N+](=O)[O-])ccc3OC)c3ccccc3c2=O)cc1,.,.,.,.
O=C(CSc1nc(-c2ccccc2)nc2ccccc12)Nc1cccc(C(=O)O)c1,.,.,.,.
COc1cccc(N=c2oc3c(C)ncc(CO)c3cc2C(=O)Nc2ccccc2OC)c1,.,.,91[fluorescence artefact?],.
N#CC1(C#N)COC23CCCCC2C1(C#N)C(=N)O3 (configuration not stated),.,.,.,141.0
CCc1nnc(NC(=O)c2cc(-c3ccco3)nc3ccccc23)s1,67,.,.,.
CCn1c(SCC(=O)Nc2ccccc2C(=O)OC)nnc1-c1cccc(C)c1,.,.,.,.
CCOc1ccc(NC2=C(OC)C(=O)c3ccccc3C2=O)cc1,57,.,.,.
COc1ccc(OC)c(Nc2ncnc3sc(-c4ccccc4)cc23)c1,.,38.4,80.2[fluorescence artefact?],.
SMILES,SUMO HTRF inh,eIF4E-4G inh,14-3-3 Bad inh,NCF1 inh
O=C(Cc1ccc([N+](=O)[O-])cc1)N1N=C(C2CC2)CC1(O)C(F)(F)F (configuration not stated),.,.,90.6,.
COC(=O)c1c(C)nc2ccccc2c1-c1ccccc1,.,.,.,.
O=C(CSc1nc(-c2ccccc2)nc2c1Cc1ccccc1O2)Nc1ccc(C(=O)O)cc1,?,60.1,94.3,.
COc1ccc(-n2c(SCC(=O)O)nc3sc4c(c3c2=O)CCCC4)cc1,.,/,/,/
COC(=O)CN1C2=NCCCN2c2ccccc21,.,.,.,.
COc1cccc(N2CC(O)Cn3c2nc2c3c(=O)[nH]c(=O)n2C)c1 (configuration not stated),.,/,/,/
COc1ccc2nc(C)cc(SCC(=O)N/N=C/c3ccc(O)cc3O)c2c1,.,.,.,.
CC1CCN(C(=S)c2ccccc2O)CC1,.,30.7[fluorescence artefact?],.,.
COc1cccc(SCc2noc(C(=O)NC(C)C)c2C(=O)O)c1,.,.,.,.
CC1CCCN(S(=O)(=O)c2cnc[nH]2)C1 (configuration not stated),.,/,/,/
C/C=C/c1ccc(OCCCCn2cncn2)c(OC)c1,.,.,75,.

# Bioassay records from PubChem BioAssay.
